# Assay outcomes as filed in PubChem.
# Only some compounds are listed: those with a hit (about 1.4% of all), similar ones and a draw of the others.
# EPAC1 agonist – agonists of human EPAC1; AID 720707; O95398; hit rate 0.073% among 360,000; EPAC1 agonist qHTS, biochemical assay; response scale: 100% = response to 6.5 mM cAMP; Potency, µM (titrated, usually from 154 µM), without a hit: at the highest dose activation, hits mostly activators; further: potency means the concentration at half of the fitted maximal effect; nearly all actives have a fitted effect of over 60% in size
# Target sequence (O95398 whole entry, looked up): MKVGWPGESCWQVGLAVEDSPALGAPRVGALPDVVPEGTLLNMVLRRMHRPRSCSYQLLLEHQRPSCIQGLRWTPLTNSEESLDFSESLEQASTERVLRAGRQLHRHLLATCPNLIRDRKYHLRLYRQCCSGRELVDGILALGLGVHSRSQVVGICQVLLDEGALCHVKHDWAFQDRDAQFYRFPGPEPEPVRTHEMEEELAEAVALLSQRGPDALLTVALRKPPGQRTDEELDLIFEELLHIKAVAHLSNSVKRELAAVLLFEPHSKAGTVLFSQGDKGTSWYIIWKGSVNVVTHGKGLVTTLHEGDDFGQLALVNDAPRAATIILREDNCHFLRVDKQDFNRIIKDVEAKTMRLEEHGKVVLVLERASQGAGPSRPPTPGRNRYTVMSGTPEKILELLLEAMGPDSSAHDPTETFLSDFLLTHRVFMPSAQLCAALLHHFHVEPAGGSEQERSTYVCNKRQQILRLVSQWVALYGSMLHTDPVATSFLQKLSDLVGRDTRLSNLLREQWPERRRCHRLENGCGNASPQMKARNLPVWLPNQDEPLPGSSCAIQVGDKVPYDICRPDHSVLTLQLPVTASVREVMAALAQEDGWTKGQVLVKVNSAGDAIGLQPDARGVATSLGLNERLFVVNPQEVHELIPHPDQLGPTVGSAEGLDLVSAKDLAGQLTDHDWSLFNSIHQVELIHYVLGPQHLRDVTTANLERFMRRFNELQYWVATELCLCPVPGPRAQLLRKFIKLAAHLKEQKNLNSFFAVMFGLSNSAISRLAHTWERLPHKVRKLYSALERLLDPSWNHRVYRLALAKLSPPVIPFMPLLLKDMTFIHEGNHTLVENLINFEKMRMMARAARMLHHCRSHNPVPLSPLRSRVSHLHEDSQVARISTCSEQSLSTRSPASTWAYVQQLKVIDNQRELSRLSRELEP
#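 Multi-concentration qHTS readout: loss of Rap1B-bound BODIPY-GDP fluorescence driven by 100 nM EPAC1 with excess GDP (50 uM), monitored kinetically at room temperature; agonist response expressed relative to 6.5 mM cAMP.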
# KCNH2 WT inh – KCNH2 (human, wildtype) channel inhibition. Q12809. U2OS, BacMam KCNH2, thallium flux FluxOr; active compounds read low. activity change, % at 1.84 µM. hit rate 0.37% among 340,000. AID 720551;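 active means maximum activity change below -70%; inconclusive means maximum activity change between -70% and -50%; inactive means maximum activity change above -50%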; further: on the % scale 0 is the no-effect control and ±100 the full control effect
#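 U2OS cells were transduced with wild-type KCNH2 virus (2.03 x 10^8 / mL) for 4 h at room temperature, then cultured overnight at 37 C. Thallium flux was read with FluxOr dye. Rate constants were normalized to DMSO controls.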
# EPAC2 antagonist – blocks human EPAC2 exchange factor. EPAC2 GEF exchange of Rap1B-BODIPY-GDP, fluorescence. Potency, µM (doses to about 114 µM), for the others: at the top dose activity, negative = inhibition, hits mostly inhibitors. hit rate 0.18% among 360,000. AID 720708. Q8WZA2; further: potency means the concentration at half of the fitted maximal effect; on the % scale 0 is the no-effect control and ±100 the full control effect; nearly all actives have a fitted effect of over 45% in size
# EPAC1 antagonist – antagonists of human EPAC1; O95398; EPAC1 GEF assay, Rap1b-BODIPY-GDP exchange fluorescence; Potency, µM (titrated, usually from 115 µM), inactives show at the top dose activity change, negative = inhibition, most hits filed as inhibitors; hit rate 0.14% among 360,000;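 further: potency means the concentration at half of the fitted maximal effect; plate controls were vehicle for no effect and positive control for full effect; nearly all actives have a fitted effect of over 50% in size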
# KCNH2 3.1 inh – blocks the human KCNH2 3.1 channel isoform. hit rate 0.95% among 340,000. activity change, % (tested at about 1.8 µM). U2OS KCNH2 3.1, thallium flux FluxOr; active compounds read low;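 active means maximum activity change below -70%; inconclusive means maximum activity change from -70% to -50%; inactive means maximum activity change above -50%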;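 further: thallium influx rate constant from kinetic fluorescence after stimulation buffer; on the % scale 0 is the no-effect control and ±100 the full control effect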
#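 Thallium flux via FluxOr fluorescence (Red40 quencher, 45 min loading) in U2OS cells virally expressing the KCNH2 3.1 isoform (1.77 x 10^8 /mL virus, overnight at 37 C). Rate constants from 2-min kinetic reads post-stimulation, normalised to positive and negative controls.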
# EPAC2 ag – agonists of human EPAC2 (RAPGEF4). Q8WZA2. hit rate 0.079% among 360,000. AID 720711. Potency, µM (top dose mostly 154 µM), inactives show at the top dose activation, actives largely listed as activators. EPAC2 activation, biochemical qHTS; response scale: 100% = 6.5 mM cAMP response; further: potency means the concentration at half of the fitted maximal effect; nearly all actives have a fitted effect of over 50% in size
#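 qHTS, titration series. 100 nM EPAC2 / 250 nM Rap1B-BODIPY-GDP / 50 uM GDP; RT; ex 480/em 540 nm, 5-min reads to 30 min. Norm. to 6.5 mM cAMP = activation.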
# Active calls of the source: *; ? = inconclusive; . = no result shown. Unless noted, the call rests on the fitted dose curve; in most records, active means well fitted curve in the direction sought with a large enough effect; inconclusive means small, poorly fitted or top-dose-only effect, or another doubt; inactive means no such curve, though single readings can be large; an effect the other way counts as inactive or inconclusive.
SMILES,EPAC1 agonist,KCNH2 WT inh,EPAC2 antagonist,EPAC1 antagonist,KCNH2 3.1 inh,EPAC2 ag
COc1ccc(N2C(=O)c3cccc4c(N(C)CCO)ccc(c34)C2=O)cc1,-55.4%,3.0,122.4%,30.3%,8.8,10.8%
COc1cc(C(=O)NCC(=O)NCC2COc3ccccc3O2)cc(OC)c1OC (stereo not given),5.2%,6.3,-3.7%,-10.2%,8.9,-2.9%
O=[N+]([O-])c1ccc2c(c1)C(O)n1nc(-c3ccc(Cl)cc3Cl)nc1S2 (stereo not given),-0.7%,0.4,13.1%,-10.9%,-1.0,2.7%
O=C(O)/C=C/c1ccc([N+](=O)[O-])o1,7.3%,-10.5,1.3%,-6.2%,20.3,3.6%
O=C(NN=C1CCCC1)c1ccn[nH]1,5.2%,-135.7*,-2.0%,-1.5%,-200.1*,1.0%
CCCN(c1ccc(OCC)cc1)c1ncnc2nc[nH]c12,-8.7%,-8.3,-7.3%,2.3%,-90.3*,10.4%
Cc1ccc(-n2c(O)c(C=Nc3ccccc3-c3n[nH]c(=S)[nH]c3=O)c3ccccc3c2=O)cc1C,7.7%,4.8,-22.0%,50.1µM*,-2.3,0.1%
CC(=Cc1ccccc1)C=C1SC(=S)N(CCCC(=O)Nc2ccc(C(=O)O)c(O)c2)C1=O,12.4%,.,0.1%,50.1µM*,.,0.0%
COc1ccccc1/C=C(/NC(=O)c1ccccc1)C(=O)NCCCn1ccnc1,12.4%,14.8,-6.4%,-3.6%,-4.8,0.3%
Cc1ccnc(NC(=O)CNC(=O)c2ccccc2Br)c1,5.7%,-71.0*,-6.7%,9.4%,-0.5,6.3%
COc1ccc(C(=S)N2CCOCC2)cc1OC(=O)c1ccccc1Cl,-1.0%,-4.2,-17.3%,?,7.3,11.8%
CC(=O)Nc1ccc(N2C(=O)c3cccc4c(O)ccc(c34)C2=O)cc1,89.1µM*,-30.1,416.7%,?,-10.2,112µM*
CCC(CC)CN1CCC(CN2C(=S)NC[C@@H]2CC(C)C)CC1,-10.1%,-2.7,-6.6%,-14.9%,3.9,-7.0%
CNc1ccc(C2(O)C(=O)c3ccccc3C2=O)cc1,2.1%,-8.1,-1.5%,0.6%,.,5.1%
CN(C)C(CNC(C(=O)Nc1ccc([N+](=O)[O-])cc1Br)c1ccccc1)c1ccccc1 (stereo not given),10.6%,-23.8,-6.5%,-18.2%,-85.0*,10.7%
O=C(CN1CCCCC1)Nc1cc(Cl)ccc1Oc1ccccc1,1.2%,-0.4,28.2µM*,-4.9%,-3.4,1.8%
CCCNC(=O)c1csc2c1CCCCC2,3.9%,0.2,2.5%,0.0%,-78.0*,2.0%
c1ccc(CN2CCC(Nc3nc(-c4cccs4)nc4ccccc34)CC2)cc1,23.1%,.,-7.0%,?,-72.6*,6.8%
Nc1nc2ccccc2n1CCOc1ccc(Cl)cc1,1.6%,-17.8,-8.7%,-20.7%,-84.2*,0.8%
c1cncc(-c2nnc(C3CCCCC3)o2)c1,3.9%,-1.5,0.7%,-0.3%,-80.2*,5.8%
CCOc1cc(C(=O)OCC(=O)Nc2cccc(S(=O)(=O)NC3=NCCCCC3)c2)cc(OCC)c1OCC,6.6%,-8.7,-16.4%,-17.4%,9.2,11.0%
COc1ccc(CNC(=O)[C@@H](NC(=O)C2CCN(S(=O)(=O)c3ccc(C)cc3)CC2)C(C)C)cc1OC,-11.4%,-12.3,-4.2%,6.6%,-74.5*,-3.6%
O=[N+]([O-])c1ccc2c(c1)C(O)n1ncnc1S2 (stereo not given),4.7%,-9.8,20.4%,0.9%,-83.8*,7.3%
CCCn1c(SCC(=O)N2CCN(c3ccccc3)CC2)nc2ccccc2c1=O,15.3%,0.7,-0.2%,0.3%,1.8,22.1%
COC(=O)c1c(NC(=O)CCCC(=O)O)sc(C)c1C,0.2%,4.1,0.5%,-19.1%,-83.0*,8.4%
SMILES,EPAC1 agonist,KCNH2 WT inh,EPAC2 antagonist,EPAC1 antagonist,KCNH2 3.1 inh,EPAC2 ag
Cc1c(NC(=O)C(C)OC(=O)COc2cccc3c2OC(C)(C)C3)c(=O)n(-c2ccccc2)n1C (stereo not given),4.3%,9.7,4.7%,8.9%,20.2,0.7%
O=C(Cn1c(NCCCO)nc2ccccc21)c1ccc([N+](=O)[O-])cc1,8.2%,-13.6,2.3%,12.8%,-73.1*,9.2%
CCNC(=O)C1CCCN(C(=O)c2ccc(C(F)(F)F)cc2)CC1 (stereo not given),-2.7%,.,31.8%,13.9%,.,3.7%
COc1ccc(-n2c(SCC(=O)Nc3ccc(Br)cc3)nc(O)cc2=O)cc1,-3.8%,2.5,-0.1%,?,2.8,0.4%
O=C1CCCCCN1Cc1nnc(SCc2nc3ccccc3s2)n1-c1ccccn1,-0.6%,6.4,-3.5%,19.7%,-79.9*,8.7%
CC(C)C[C@H](NC(=O)C1(c2ccccc2)CCN(C(=O)OC(C)(C)C)CC1)C(=O)N1CCC[C@H]1C(=O)O,0.2%,-0.7,79.4µM*,?,2.7,-13.0%
CCOP(=O)(OCC)C(Nc1ccc(F)cc1)c1ccccc1 (stereo not given),-7.3%,0.9,2.0%,-12.4%,4.9,4.4%
COc1cccc(-c2noc(C3CCCN(C(=O)CC(C)(C)C)C3)n2)c1 (stereo not given),-5.9%,-87.4*,-12.7%,-7.0%,-21.6,9.8%
O=c1cc(N2CCCCC2)c(-c2ccccc2)nn1Cc1ccc(Cl)cc1,10.6%,-7.6,-5.4%,2.1%,-94.5*,13.6%
O=C(NCc1ccco1)c1ccc(COc2ccccc2[N+](=O)[O-])o1,-2.0%,20.5,3.9%,12.0%,8.5,1.5%
C=CCNC(=O)C(C#N)c1nc2ccccc2nc1N1CCN(Cc2ccccc2)CC1 (stereo not given),11.9%,-12.8,38.7%,19.1%,-16.4,14.5%
CC1(C(=O)NCc2ccccc2)CN(S(C)(=O)=O)CC(=O)N1C1CC1 (stereo not given),10.5%,.,-5.8%,-4.0%,.,11.2%
O=C(NCC(=O)N1CC=C(c2ccccc2)CC1)c1ccc(OC(F)F)cc1,2.0%,34.6,2.6%,9.7%,-79.6*,7.9%
CC(C(=O)Nc1ccccc1-c1ccccc1)N1CCN(Cc2ccccc2)CC1 (stereo not given),3.1%,-18.5,-20.1%,-1.5%,-76.0*,11.8%
COc1ccc(C(C)(O)c2nc(-c3ccccc3OC)cs2)cc1 (stereo not given),-0.6%,.,?,0.2%,.,19.7%
OCC1(CCOc2ccccc2)CCN(Cc2cn[nH]c2-c2ccc(F)cc2)CC1,3.7%,?,0.3%,-1.5%,-104.2*,7.6%
